Assay outcomes deposited in PubChem by National Center for Advancing Translational Sciences (NCATS).
A selection: hits, their analogues and other compounds. The true share with any hit is near 0.99%.
TRPV1 potentiator = HTS Assay for Compounds that Act as Potentiators of the Vanilloid Receptor 1; Transient receptor potential cation channel subfamily V member 1 (Homo sapiens), Q8NER1; TRPV1-expressing cells, Fluo-8 calcium influx, capsaicin EC20 potentiation; potentiation, % at 8.33 µM; actives 0.02% (n = 320,000); in the data active = potentiation above about 80%; inconclusive = between about 30% and that limit
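Cells expressing TRPV1 were dye-loaded with Fluo-8 and read kinetically: 10 s baseline, 3 min after compound (agonist portion), then 2 min after EC20 capsaicin (allosteric enhancer portion). Calcium-bound dye fluorescence at 480/520 nm.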
TRPML1 agonist = qHTS for Agonists of the Human Mucolipin Transient Receptor Potential 1 (TRPML1); Mucolipin-1 (Homo sapiens), Q9GZU1; activation, % (no concentration beside the values); TRPML1-expressing cells, Ca2+ dye fluorescence, FDSS; AID 624414, 2012; actives 0.12% (n = 410,000); in the data active = activation above about 50%; inconclusive = mostly about 30% to 49%
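Kinetic FDSS Ca2+ read in Tet-induced TRPML1-DL cells (ABD Ca8 dye plus quencher, 45-90 min RT loading): baseline, then compound, then 110 s agonist window; EC80 agonist 54-4 at 4uM final added afterwards for a 110 s antagonist window.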
TRPML1 inh = qHTS for Inhibitors of the Human Mucolipin Transient Receptor Potential 1 (TRPML1) | AID 624415, 2012 | activity change, negative = inhibition, % (no concentration beside the values) | actives 0.02% (n = 390,000) | TRPML1-inducible cells, Ca2+ dye fluorescence, FDSS; stronger effect = lower value; inhibition of EC80 agonist-evoked calcium signal; in the data active = activity change below about -50%; inconclusive = between about -30% and that limit;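 also: stimulus is agonist 54-4 at its EC80 concentration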
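Tet-induced TRPML1-DL cells loaded with Ca8 no-wash calcium dye were read kinetically on FDSS. Compound addition was followed by EC80 agonist 54-4 (4 uM final); inhibition was read over 110 s.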
TRHR PAM = qHTS for Small Molecule Agonists and Allosteric Enhancers of Human TRH Receptor: Primary Screen for Enhancers. enhancement, % at 2 µM. TRHR cells, fluo-8 calcium fluorescence, EC20 TRH enhancement. actives 0.66% (n = 360,000); in the data active = enhancement above about 30%
Target sequence (P34981 whole entry, looked up): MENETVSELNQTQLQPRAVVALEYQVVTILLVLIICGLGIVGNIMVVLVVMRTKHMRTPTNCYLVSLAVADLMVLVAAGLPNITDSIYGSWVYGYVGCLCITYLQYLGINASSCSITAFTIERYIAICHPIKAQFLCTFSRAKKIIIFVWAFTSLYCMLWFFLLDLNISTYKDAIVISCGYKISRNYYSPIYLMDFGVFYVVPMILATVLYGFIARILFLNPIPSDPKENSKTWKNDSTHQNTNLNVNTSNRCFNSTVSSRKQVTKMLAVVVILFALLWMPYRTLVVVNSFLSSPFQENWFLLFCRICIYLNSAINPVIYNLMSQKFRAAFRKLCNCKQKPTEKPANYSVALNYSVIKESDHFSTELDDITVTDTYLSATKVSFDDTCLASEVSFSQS
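TRHR-expressing cells loaded with fluo-8 calcium dye were read kinetically (ex 480/em 530) during compound addition, then stimulated with an EC20 of TRH (10 nM final). Enhancement of the Gq-mediated intracellular calcium response was scored.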
TRPV1 ag = HTS Assay for Compounds that Act as Agonists of the Vanilloid Receptor 1 | Transient receptor potential cation channel subfamily V member 1 (Homo sapiens), Q8NER1 | TRPV1-expressing cells, Fluo-8 calcium influx, agonist mode | activation, % at 8.33 µM | actives 0.19% (n = 320,000); in the data active = activation above about 80%; inconclusive = between about 30% and that limit
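Cells expressing TRPV1 were dye-loaded with Fluo-8 and read kinetically: 10 s baseline, 3 min after compound (agonist portion), then 2 min after EC20 capsaicin (allosteric enhancer portion). Calcium-bound dye fluorescence at 480/520 nm.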
TRHR agonist = qHTS for Small Molecule Agonists and Allosteric Enhancers of Human TRH Receptor: Primary Screen for Agonists. activation, % at 2 µM. actives 0.18% (n = 360,000). TRHR cells, calcium flux fluo-8, FDSS agonist mode; in the data active = activation above about 30%
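Fluo-8-loaded TRHR cells; 10 s baseline, compound added, kinetic Ca2+ fluorescence read 1/s, agonist mode.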
Hits are given with their value; – = inactive; ? = inconclusive; · = not tested or not shown.

SMILES	TRPV1 potentiator	TRPML1 agonist	TRPML1 inh	TRHR PAM	TRPV1 ag	TRHR agonist
O=S(=O)(c1ccc2c(c1)CCCC2)N1CCN(c2nc(-c3cccs3)nc3ccccc23)CC1	·	–	·	·	·	·
COCCNC(=O)CN(Cc1ccc2c(c1)OCO2)C(=O)CCC(=O)Nc1nccs1	–	–	–	–	–	–
O=C1NC2(CCCCC2)C(=O)N1CCS(=O)(=O)Oc1ccccc1	–	–	–	38	–	–
Nc1cccc[n+]1C(c1ccnc2ccccc12)[n+]1ccccc1N	·	–	·	·	·	·
Nc1nc(Nc2cc(F)cc(F)c2)nc(NC2CCCC2)n1	·	·	·	–	·	–
O=C(C[n+]1cccc(Cl)c1)c1ccc(O)c(O)c1	·	–	·	·	·	·
O=S(=O)(/C=C/c1ccccc1)Nc1ccc(F)cc1	–	–	–	31	–	–
CC(C)(C)c1ccc(C(=O)Nc2ccc(S(N)(=O)=O)cc2)cc1	–	–	–	–	86.3	–
Cc1cc(/C=N/NC(N)=S)c(O)c(/C=N/NC(N)=S)c1	–	–	–	–	?	148
O=C(NC1=NCCS1)c1cc(Cl)ccc1Cl	–	–	–	39	–	–
COc1ccc(CC(=O)NCc2ccc(-n3cccc3)cc2)cc1OC	–	–	–	–	81	–
Cc1ccc(NC(=O)c2cc(N3C(=O)C=CC3=O)ccc2N2CCOCC2)cc1	–	–	–	–	–	–
O=C(c1ccccc1)c1cnc[nH]1	–	–	–	30.4	–	–
COc1ccc(N2C(=O)c3ccccc3NC2c2ccc(OC)c(COc3ccc(NC(C)=O)cc3)c2)cc1 (stereo not given)	·	–	·	·	·	·
Nc1nc(COc2ccc(Cl)cc2)cs1	–	–	–	38	–	–
CC(C)(C)c1ccc(OCCCN2CCCC2)cc1	–	–	–	38	–	–
C=C(C)c1cccc(C(C)(C)NC(=O)Nc2ccc(C)cn2)c1	–	–	–	–	–	–
COc1cc(OC)c(/C=C/c2cc3ccccc3c[n+]2C)c(OC)c1	·	–	·	·	·	·
Cc1ccccc1-c1ccc(/C=C2/SC(N3CCOCC3)=NC2=O)o1	–	–	–	–	84	–
O=C(NCC1(c2ccccc2)CCCC1)c1ccc(Br)o1	–	70	–	–	?	–
C=CC[C@H](c1ccc(F)cc1)N(CC(C)C)S(=O)(=O)C=C	·	–	·	·	·	·
COC(=O)CN(C)C(=O)c1ccccc1OC1CCN(S(C)(=O)=O)CC1	–	–	–	35.1	–	–
CCN(CC)c1ccc(NC(=O)c2ccc3c(c2)OCO3)cc1	–	–	–	–	83	–
COc1cccc(NCc2nnc(SC(C(=O)N(C)C)c3ccccc3)n2C2CCCCC2)c1 (stereo not given)	·	–	·	·	·	·
NC(=Nc1ccccc1)Nc1ccccc1	–	–	–	–	–	96
SMILES	TRPV1 potentiator	TRPML1 agonist	TRPML1 inh	TRHR PAM	TRPV1 ag	TRHR agonist
Cc1ccc2c(C)c(C(=O)NCC3CCOCC3)oc2c1C	·	–	–	·	·	·
COC(=O)C1CCN(C(c2cc(OC)c(OC)c(OC)c2)c2sc3nc(C)nn3c2O)CC1 (stereo not given)	–	–	–	31	–	–
O=C(O)CCC(=O)N1CCN(Cc2ccc3c(c2)OCO3)CC1	–	–	–	31	–	–
Cc1c(/C=N/NC(=O)C(NC(=O)c2ccc3c(c2)OCO3)C(C)C)c2ccccc2n1C (stereo not given)	–	–	–	32	–	–
COc1ccc(S(=O)(=O)N(C)CC(=O)NCCC2=CCCCC2)cc1	–	–	–	35	–	–
CC(C)(C)n1ncc2c(=O)n(Cc3ccc(Cl)c(C(F)(F)F)c3)cnc21	·	–	–	·	·	·
N#C/C(=C/c1ccc(-c2ccccc2)o1)c1nc(-c2cccs2)cs1	–	?	?	–	–	68
Cc1cc2n(n1)C(c1sccc1C)Nc1c(C)cccc1-2 (stereo not given)	–	–	–	–	–	–
NS(=O)(=O)c1ccc(NC(=O)c2ccc(-c3ccccc3)cc2)cc1	–	–	–	–	–	–
COc1cc(OC)c(C2Nc3c(C)cccc3-c3cc(C)nn32)cc1OC (stereo not given)	·	–	–	31	·	–
CCCCn1cc(S(=O)(=O)c2ccc(CC)cc2)c(=O)c2cc(F)c(N3CCCC(C)C3)cc21 (stereo not given)	·	–	–	39	·	–
O=C(Nc1ccc(F)c(Cl)c1)Nc1ccc(Cl)cn1	–	–	–	–	–	–
Cc1cc(C(C)(C)C)oc1C(=O)N(CC(=O)NC1CCCC1)Cc1ccccc1Cl	–	–	–	–	?	–
O=C(CSc1ccccc1)NNC(=O)c1ccncc1	–	–	–	31.6	–	–
COc1cc2[nH]c(=O)n(C3CCCCC3)c(=O)c2cc1OC	–	–	–	–	–	–
COc1cc(Cl)c(C)cc1NC(=O)Cc1ccc(OC)c(OC)c1	–	–	–	–	89	–
CN(C)S(=O)(=O)c1ccc(S(=O)(=O)N(Cc2ccco2)Cc2ccccc2Cl)cc1	–	64	–	–	–	–
CCCS(=O)(=O)c1ncc(Cl)c(C(=O)Nc2sc3c(c2C(=O)NCC)CCCC3)n1	·	–	·	·	·	·
Cc1ccc(S(=O)(=O)/N=C2/NC(=O)/C(=C\c3cc(Br)cc(Br)c3O)S2)cc1	–	?	–	–	?	118
CCOC(=O)c1ccc(NC(=O)N2CCN(Cc3cccc(F)c3)CC2)cc1	–	–	–	–	81	–
CC1CC=CC2C1C(=O)N(Cc1ccccc1)C2c1ccc2ccccc2c1Br (stereo not given)	·	–	–	·	·	·
Cn1c(=O)c(NC2CCCCC2)c2c3c(cccc31)C(=O)c1ccccc1-2	–	100.0	?	–	89.0	218.9
Cc1cccn2c(=O)c3cc(C#N)c(=N)n(CCCN4CCOCC4)c3nc12	·	–	–	·	·	·
Cc1ccccc1CN1CCC(CNc2ncnc3onc(-c4ccc(F)cc4)c23)CC1	·	–	–	36	·	–
O=C(C[n+]1ccncc1)c1ccc(Br)cc1	·	–	·	·	·	·
